Experimental data published in PubChem BioAssay.
Calls of active or inactive are those of the source.

Legend:
[1] = binders of probe aFSTL3 on microarray, primary screen, stem cell growth factor project, biochemical, small-molecule microarray, fluorescence 635/667 (AID 1064); settings: higher = more signal;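 further: measures binding of the biotinylated anti-FSTL3 antibody to printed compounds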
[2] = binders from COS7 lysate, DM2A8 probe, primary screen, torsin A project, cell lysate, small-molecule microarray, fluorescence 635/667 (AID 1065); settings: higher = more signal, COS7 lysate expressing mutant human TOR1A
[3] = binders of probe aFGF2 on microarray, primary screen, stem cell growth factor project, biochemical, small-molecule microarray, fluorescence 635/667 (AID 1067); settings: higher = more signal;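 further: measures binding of biotinylated aFGF2 protein to printed compounds on slides; z-score merges feature fluorescence and signal-to-noise across triplicate slides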
[4] = binders of probe aFGF10 on microarray, primary screen, stem cell growth factor project, biochemical, small-molecule microarray, fluorescence 635/667 (AID 1071); settings: higher = more signal;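 further: score merges 667 nm spot intensity and signal to noise from triplicate slides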
[5] = target: Neurogenic locus notch homolog protein 2 (Homo sapiens) (UniProt Q04721); experiment: Notch2 binders on small-molecule microarrays, primary screen, biochemical, small-molecule microarray, 635 nm fluorescence, stem cell growth factors (AID 1073); settings: Notch2 binding, higher = more signal
Sequence of Neurogenic locus notch homolog protein 2 (Homo sapiens) (Q04721 whole entry, looked up, canonical isoform): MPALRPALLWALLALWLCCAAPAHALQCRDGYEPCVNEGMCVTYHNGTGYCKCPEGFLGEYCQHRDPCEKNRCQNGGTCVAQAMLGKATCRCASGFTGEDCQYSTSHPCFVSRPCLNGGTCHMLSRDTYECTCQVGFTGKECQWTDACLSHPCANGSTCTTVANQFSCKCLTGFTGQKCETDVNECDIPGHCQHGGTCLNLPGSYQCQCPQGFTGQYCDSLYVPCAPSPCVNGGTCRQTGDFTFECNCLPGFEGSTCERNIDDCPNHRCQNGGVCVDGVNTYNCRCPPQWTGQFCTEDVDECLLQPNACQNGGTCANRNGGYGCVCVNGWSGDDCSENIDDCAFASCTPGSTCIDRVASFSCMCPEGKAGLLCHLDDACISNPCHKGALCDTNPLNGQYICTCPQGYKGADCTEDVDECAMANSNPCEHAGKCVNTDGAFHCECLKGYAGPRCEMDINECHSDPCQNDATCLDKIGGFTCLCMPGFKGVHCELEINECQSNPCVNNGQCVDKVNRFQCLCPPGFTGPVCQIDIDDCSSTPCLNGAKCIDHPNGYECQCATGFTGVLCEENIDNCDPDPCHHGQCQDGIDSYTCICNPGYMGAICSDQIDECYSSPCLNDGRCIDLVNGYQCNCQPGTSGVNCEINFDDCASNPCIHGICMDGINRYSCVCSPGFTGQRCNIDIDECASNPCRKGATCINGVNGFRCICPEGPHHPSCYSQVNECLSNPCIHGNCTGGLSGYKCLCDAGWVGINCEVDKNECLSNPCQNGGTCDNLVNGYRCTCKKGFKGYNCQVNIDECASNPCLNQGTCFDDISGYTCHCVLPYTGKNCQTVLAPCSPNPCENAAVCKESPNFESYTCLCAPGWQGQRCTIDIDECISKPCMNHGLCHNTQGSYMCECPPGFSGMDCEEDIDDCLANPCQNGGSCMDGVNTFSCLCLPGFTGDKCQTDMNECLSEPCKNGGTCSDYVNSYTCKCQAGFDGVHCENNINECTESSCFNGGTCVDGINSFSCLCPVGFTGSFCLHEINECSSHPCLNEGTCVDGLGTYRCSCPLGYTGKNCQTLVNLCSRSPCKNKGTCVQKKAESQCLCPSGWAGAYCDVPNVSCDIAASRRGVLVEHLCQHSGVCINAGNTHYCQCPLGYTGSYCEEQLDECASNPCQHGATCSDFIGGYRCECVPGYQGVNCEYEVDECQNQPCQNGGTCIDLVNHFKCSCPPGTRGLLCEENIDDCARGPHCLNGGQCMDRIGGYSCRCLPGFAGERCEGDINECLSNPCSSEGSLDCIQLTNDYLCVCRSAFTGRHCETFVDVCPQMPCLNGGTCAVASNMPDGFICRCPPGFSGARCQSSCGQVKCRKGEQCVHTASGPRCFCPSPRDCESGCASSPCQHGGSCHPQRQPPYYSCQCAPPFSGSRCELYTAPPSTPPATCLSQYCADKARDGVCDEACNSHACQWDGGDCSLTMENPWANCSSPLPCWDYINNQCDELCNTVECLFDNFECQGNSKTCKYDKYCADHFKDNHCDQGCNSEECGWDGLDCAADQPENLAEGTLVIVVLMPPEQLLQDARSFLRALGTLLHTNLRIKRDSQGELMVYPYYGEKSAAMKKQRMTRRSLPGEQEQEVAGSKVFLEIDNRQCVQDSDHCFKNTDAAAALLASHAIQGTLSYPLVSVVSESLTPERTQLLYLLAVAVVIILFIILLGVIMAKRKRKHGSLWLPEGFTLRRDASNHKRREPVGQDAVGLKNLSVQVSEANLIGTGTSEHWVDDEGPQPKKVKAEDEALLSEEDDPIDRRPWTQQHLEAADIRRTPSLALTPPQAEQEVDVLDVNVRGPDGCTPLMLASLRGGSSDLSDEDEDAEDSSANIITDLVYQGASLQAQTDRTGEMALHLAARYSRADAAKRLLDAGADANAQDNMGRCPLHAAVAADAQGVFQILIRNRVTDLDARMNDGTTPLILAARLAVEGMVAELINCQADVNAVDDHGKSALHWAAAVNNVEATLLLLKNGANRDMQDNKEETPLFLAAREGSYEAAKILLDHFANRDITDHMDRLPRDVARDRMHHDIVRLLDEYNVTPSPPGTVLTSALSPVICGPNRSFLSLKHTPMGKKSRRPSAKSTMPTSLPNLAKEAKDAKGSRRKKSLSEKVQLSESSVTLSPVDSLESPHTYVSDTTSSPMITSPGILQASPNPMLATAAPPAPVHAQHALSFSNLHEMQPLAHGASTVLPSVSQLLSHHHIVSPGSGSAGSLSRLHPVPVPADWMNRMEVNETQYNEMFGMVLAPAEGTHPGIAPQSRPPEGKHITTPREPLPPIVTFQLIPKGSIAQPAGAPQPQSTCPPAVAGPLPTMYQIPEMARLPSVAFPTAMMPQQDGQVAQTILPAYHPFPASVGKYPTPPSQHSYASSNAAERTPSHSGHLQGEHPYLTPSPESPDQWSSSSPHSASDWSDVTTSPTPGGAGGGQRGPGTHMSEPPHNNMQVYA

[6] = target: Pro-neuregulin-1, membrane-bound isoform (Homo sapiens) (UniProt Q02297); experiment: NRG1 binders on small-molecule microarrays, primary screen, psychiatric disease protein project, biochemical, small-molecule microarray, fluorescence 635/667 (AID 1075); settings: NRG1 binding, 635 nm fluorescence, higher = more signal;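 further: score combines 667 nm spot fluorescence with signal to noise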
[7] = system: Neuregulin-1 EGF-like domain; experiment: binders of neuregulin-1 EGF-like domain, primary screen, biochemical, small-molecule microarray, 635 nm fluorescence (AID 1081); settings: small-molecule microarray binding, higher = more signal;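 further: binding of the protein to compounds printed on small-molecule microarray slides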
[8] = FRG1 promoter luciferase signal modulators, primary screen, FRG1 inhibition for FSHD, cell-based, C2C12 myotubes, firefly/Renilla luciferase, luminescence (AID 1084); settings: higher = more signal, called active from +8 up or from −8 down
[9] = binders of probe aFST on microarray, primary screen, stem cell growth factor project, biochemical, small-molecule microarray, fluorescence 635/667 (AID 1086); settings: higher = more signal;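 further: score merges 667 nm fluorescence with signal-to-noise of each printed compound spot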
[10] = binders of probe aHhip on microarray, primary screen, stem cell growth factor project, biochemical, small-molecule microarray, fluorescence 635/667 (AID 1087); settings: higher = more signal;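 further: score merges spot fluorescence at 667nm with spot signal to noise ratio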
[11] = system: PRMT1 (protein arginine N-methyltransferase 1); experiment: PRMT1 binders on small-molecule microarrays, primary screen, biochemical, small-molecule microarray, 635 nm fluorescence (AID 1088); settings: small-molecule microarray binding, higher = more signal;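 further: binding of Prmt1 protein to compounds spotted on small-molecule microarray slides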
[12] = yeast growth modulation, basal conditions, primary screen, YJM789 clinical isolate, OD600, 24 h (AID 1089);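 further: growth of clinical yeast isolate S. cerevisiae YJM 789 seeded 1000 cells per well; test concentration not given here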; settings: S. cerevisiae YJM789 growth, higher = more signal, called active from +8 up or from −8 down
[13] = fission yeast growth modulation, primary screen, strain 972, OD600, 24 h, no modulator (AID 1090);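 further: basal condition with compound alone and no growth modifier present; test concentration not given here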; settings: S. pombe 972 growth, higher = more signal, called active from +8 up or from −8 down
[14] = S. cerevisiae growth modulation with rapamycin, primary screen, strain BY4716, OD600, 96 h (AID 1091); settings: higher = more signal, called active from +8 up or from −8 down; further: test concentration not given here
[15] = target: Torsin-1A-interacting protein 2 (Homo sapiens) (UniProt Q8NFQ8); experiment: LULL1 binders on small-molecule microarray, primary screen, cell lysate, human LULL1 lysate, 635/667 nm fluorescence (AID 1092); settings: hLULL1 lysate binding, 635 nm fluorescence, higher = more signal;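 further: probe is lysate of COS7 cells overexpressing human LULL1; score merges per-feature 667 nm fluorescence with signal-to-noise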
[16] = E. coli growth modulation, two-sided OD650, primary screen, E. coli filamentation project, strain DRC41, 24 h (AID 1093); settings: OD650, 24 h, higher = more signal, called active from +8 up or from −8 down;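 further: MC1000 strain lacking acrAB efflux and sulA so SOS filamentation is blocked; test concentration not given here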
[17] = small-molecule microarray binders of probe aLefty2, primary screen, biochemical, biotinylated probe, 635/667 nm fluorescence (AID 1094); settings: higher = more signal;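 further: score merges spot fluorescence near 667 nm with spot signal-to-noise ratio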
[18] = system: Noggin (protein binding on small-molecule microarray); experiment: Noggin binders on small-molecule microarray, primary screen, biochemical, 635/667 nm fluorescence (AID 1095); settings: 635 nm fluorescence, higher = more signal;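 further: score merges 667 nm feature fluorescence with signal to noise over triplicate slides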
[19] = target: Neurogenic locus notch homolog protein 3 (Homo sapiens) (UniProt Q9UM47); experiment: NOTCH3 binders on small-molecule microarray, primary screen, biochemical, 635/667 nm fluorescence (AID 1096); settings: NOTCH3 binding, 635 nm fluorescence, higher = more signal
Sequence of Neurogenic locus notch homolog protein 3 (Homo sapiens) (Q9UM47 whole entry, looked up): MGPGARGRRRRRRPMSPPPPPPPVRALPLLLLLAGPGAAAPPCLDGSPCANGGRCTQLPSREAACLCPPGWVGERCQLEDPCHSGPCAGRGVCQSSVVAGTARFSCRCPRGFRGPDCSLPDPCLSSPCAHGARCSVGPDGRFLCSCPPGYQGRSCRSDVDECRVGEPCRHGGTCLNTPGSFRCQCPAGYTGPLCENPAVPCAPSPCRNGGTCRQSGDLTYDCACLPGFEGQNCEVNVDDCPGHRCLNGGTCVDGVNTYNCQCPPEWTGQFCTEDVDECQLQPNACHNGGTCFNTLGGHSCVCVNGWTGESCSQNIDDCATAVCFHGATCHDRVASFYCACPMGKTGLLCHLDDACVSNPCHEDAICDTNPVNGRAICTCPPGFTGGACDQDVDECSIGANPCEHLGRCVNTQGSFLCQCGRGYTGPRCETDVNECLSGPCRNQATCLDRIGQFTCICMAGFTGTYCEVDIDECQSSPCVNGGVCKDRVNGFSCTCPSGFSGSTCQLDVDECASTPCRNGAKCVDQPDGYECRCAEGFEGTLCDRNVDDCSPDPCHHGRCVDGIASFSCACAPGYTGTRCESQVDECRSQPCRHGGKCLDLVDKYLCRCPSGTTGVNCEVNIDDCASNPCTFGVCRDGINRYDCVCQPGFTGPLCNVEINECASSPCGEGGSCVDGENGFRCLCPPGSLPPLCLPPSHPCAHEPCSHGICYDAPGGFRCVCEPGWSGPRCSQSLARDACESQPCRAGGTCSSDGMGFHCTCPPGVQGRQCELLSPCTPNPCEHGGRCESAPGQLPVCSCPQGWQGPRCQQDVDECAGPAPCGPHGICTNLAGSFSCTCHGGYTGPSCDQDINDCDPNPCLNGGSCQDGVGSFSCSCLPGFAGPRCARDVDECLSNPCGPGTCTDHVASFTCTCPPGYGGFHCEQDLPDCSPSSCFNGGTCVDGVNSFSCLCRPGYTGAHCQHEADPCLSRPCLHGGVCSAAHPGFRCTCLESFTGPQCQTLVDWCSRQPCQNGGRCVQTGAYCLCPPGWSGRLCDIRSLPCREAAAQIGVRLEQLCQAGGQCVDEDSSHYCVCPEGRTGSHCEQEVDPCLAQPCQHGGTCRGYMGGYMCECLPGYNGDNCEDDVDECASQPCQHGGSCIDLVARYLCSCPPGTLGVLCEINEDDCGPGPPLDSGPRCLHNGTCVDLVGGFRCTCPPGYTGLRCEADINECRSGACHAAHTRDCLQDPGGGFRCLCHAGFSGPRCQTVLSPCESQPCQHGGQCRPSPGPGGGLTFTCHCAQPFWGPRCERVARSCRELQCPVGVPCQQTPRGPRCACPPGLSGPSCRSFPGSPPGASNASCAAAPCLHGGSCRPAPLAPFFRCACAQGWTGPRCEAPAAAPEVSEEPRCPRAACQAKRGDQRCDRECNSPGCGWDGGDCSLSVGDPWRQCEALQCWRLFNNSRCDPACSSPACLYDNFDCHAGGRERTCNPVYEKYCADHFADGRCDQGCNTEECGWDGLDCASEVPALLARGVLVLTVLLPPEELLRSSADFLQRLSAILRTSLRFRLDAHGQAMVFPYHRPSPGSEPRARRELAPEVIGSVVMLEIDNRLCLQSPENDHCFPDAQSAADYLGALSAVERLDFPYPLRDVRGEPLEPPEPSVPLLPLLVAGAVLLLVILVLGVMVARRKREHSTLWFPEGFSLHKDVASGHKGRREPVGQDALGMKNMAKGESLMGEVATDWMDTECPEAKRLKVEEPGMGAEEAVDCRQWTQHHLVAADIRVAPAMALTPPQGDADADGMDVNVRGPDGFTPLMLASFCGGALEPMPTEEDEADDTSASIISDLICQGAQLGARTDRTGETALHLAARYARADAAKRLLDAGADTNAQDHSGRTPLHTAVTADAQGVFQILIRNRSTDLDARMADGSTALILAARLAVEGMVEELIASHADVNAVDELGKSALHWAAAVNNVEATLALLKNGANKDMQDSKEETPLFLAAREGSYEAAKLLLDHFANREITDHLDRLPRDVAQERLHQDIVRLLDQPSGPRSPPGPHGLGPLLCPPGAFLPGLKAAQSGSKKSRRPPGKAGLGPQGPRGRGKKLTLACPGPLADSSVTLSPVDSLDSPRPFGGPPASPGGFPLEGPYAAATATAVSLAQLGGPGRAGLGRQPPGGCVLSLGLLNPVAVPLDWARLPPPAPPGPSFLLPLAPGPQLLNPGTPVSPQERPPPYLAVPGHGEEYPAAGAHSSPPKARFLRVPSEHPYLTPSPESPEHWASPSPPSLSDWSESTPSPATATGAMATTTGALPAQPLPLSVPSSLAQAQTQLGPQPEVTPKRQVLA

[20] = small-molecule microarray binders of probe aEGFR, primary screen, biochemical, biotinylated probe, 635/667 nm fluorescence (AID 1097); settings: higher = more signal;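 further: probe is a biotinylated anti-EGFR antibody binding compounds printed on slides; score combines fluorescence near 667 nm and signal to noise of each spot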

Row | Compound | composite z-score [1] | composite z-score [2] | composite z-score [3] | composite z-score [4] | composite z-score [5] | composite z-score [6] | composite z-score [7] | z-score [8] | composite z-score [9] | composite z-score [10] | composite z-score [11] | z-score [12] | z-score [13] | z-score [14] | composite z-score [15] | z-score [16] | composite z-score [17] | composite z-score [18] | composite z-score [19] | composite z-score [20]
1 | Cc1ccc(S[C@]2(C(=O)NCC(F)(F)F)CC(=O)N(C3CCCCC3)[C@@H]2c2ccc(CO)cc2)cc1 | 0.169 | 0.148 | -0.129 | 0.116 | -0.426 | 1.66 | 0.631 | -2.21 (inactive) | 0.387 | -0.271 | 1.28 | 0.565 (inactive) | -0.211 (inactive) | -0.0121 (inactive) | 2.9 | 0.471 (inactive) | 0.0078 | -0.461 | -0.107 | -0.194
2 | C[C@H]1C2[C@H](Cc3ccccc3)NC(=O)[C@]23C(=O)NCC(=O)N2CCC[C@H]2C(=O)NC/C=C\C/C=C/C3[C@@H]2O[C@]12C (stereo not given in full) | -0.376 | 0.171 | -0.087 | 0.557 | 0.726 | -0.139 | -0.0828 | 0.276 (inactive) | -0.274 | 0.123 | -0.115 | -0.479 (inactive) | -0.186 (inactive) | -0.406 (inactive) | -0.691 | 0.924 (inactive) | -0.161 | -0.102 | 0.105 | -0.0531
3 | CN(C)CCCCNC(=O)[C@H]1C[C@H]2C(=O)NCC(=O)N2[C@H]1c1cccc(OCCO)c1 | -0.295 | -0.0314 | -0.155 | -0.224 | -0.342 | 0.401 | 1.19 | 0.836 (inactive) | -0.324 | -0.485 | 0.826 | 0.259 (inactive) | 1.06 (inactive) | -0.431 (inactive) | 1.6 | 0.52 (inactive) | -0.121 | 0.938 | 1.01 | -0.3
4 | C=C(COC)C(=O)CC[C@@H](OC(=O)c1cccnc1)c1cccc(OCCO)c1 | 0.0424 | 0.759 | -0.0332 | 0.455 | -0.0967 | 0.851 | 0.762 | 0.587 (inactive) | 0.532 | -0.171 | 1.37 | -0.686 (inactive) | -1.14 (inactive) | -0.632 (inactive) | 1.35 | 0.726 (inactive) | 0.0932 | 0.873 | 0.693 | -0.0922
5 | C[C@H]1NC(=O)C([C@@H](C)OCc2ccccc2)NC(=O)[C@@]23C(=O)N[C@@H](Cc4ccccc4)C2[C@H](C)[C@@]2(C)O[C@H]2C3/C=C/C/C=C\CNC1=O (stereo not given in full) | -0.265 | 0.0677 | -0.183 | 0.817 | -0.363 | -0.341 | 0.989 | 0.493 (inactive) | -0.407 | -0.0324 | -0.242 | 0.823 (inactive) | -0.389 (inactive) | 1.06 (inactive) | 0.721 | 0.147 (inactive) | -0.192 | 0.797 | 0.0201 | -0.168
6 | C[N+](C)(C)CCCCCCNC(=O)[C@@H]1C[C@@H]2C(=O)N[C@@H](Cc3ccccc3)C(=O)N2[C@@H]1c1ccc(O)cc1 | -0.283 | 1.18 | -0.0138 | 0.33 | 0.581 | 1.73 | 1.03 | 2.56 (inactive) | 0.957 | 0.0373 | 1.54 | -0.351 (inactive) | -0.193 (inactive) | -0.496 (inactive) | 3.06 | -0.0343 (inactive) | -0.183 | 1.46 | 1.04 | 0.0144
7 | O=C1C2C=CC(C(O)C(c3ccccc3)c3ccccc3)N(Nc3ccccc3)C2C(=O)N1c1ccccc1 (stereo not given) | 0.35 | 0.0239 | 0.128 | 0.244 | 1.63 | 1.66 | 1.17 | -0.996 (inactive) | 1.01 | -0.318 | 1.55 | 0.838 (inactive) | 0.0855 (inactive) | 0.281 (inactive) | 3.23 | -1.15 (inactive) | 0.0731 | 0.351 | 1.03 | 0.056
8 | CC(C)=CCN(C(=O)C#Cc1ccccc1)[C@H](CO)c1ccccc1 | -0.591 | 0.645 | -0.0692 | 0.118 | 0.248 | -0.141 | 0.283 | -5.11 (inactive) | 0.223 | -0.0994 | 0.95 | -0.577 (inactive) | -4.9 (inactive) | 36.4 (active) | 1.2 | 0.354 (inactive) | -0.116 | 0.69 | 0.829 | -0.0302
9 | COc1ccccc1CN1C(=O)c2ccccc2[C@@H](C(=O)NCCCN(C)C)[C@@H]1c1ccc(CO)cc1 | -0.192 | 0.132 | -0.161 | 0.461 | -0.203 | 0.648 | 0.695 | -3.53 (inactive) | 0.0644 | -0.266 | -1.06 | -0.376 (inactive) | -2.26 (inactive) | -1.63 (inactive) | -1.07 | 0.874 (inactive) | -0.135 | -0.649 | -0.784 | -0.111
10 | [N-]=[N+]=NCc1ccccc1C[C@@]1(C(=O)O)N=C(c2ccc(OCCCO)cc2)O[C@@H]1c1ccccc1CN=[N+]=[N-] | 0.0419 | 1.34 | -0.01 | 0.556 | 1.17 | 1.1 | 1.22 | 2.88 (inactive) | 0.663 | -0.173 | 1.28 | -1.5 (inactive) | -3.13 (inactive) | -1.55 (inactive) | 1.59 | 0.345 (inactive) | 0.0829 | 0.34 | 0.679 | 0.0264
